Screens from PubChem BioAssay.
ERG Ets-DNA blk: qHTS for Small Molecule Inhibitors of the ERG Ets/DNA interaction | 0.028% of 370,000 active | fluorescence polarization, His-ERG Ets domain / labelled DNA | Potency, µM (highest dose often 76.9 µM), inactives show at the highest dose FP activity, negative = inhibition, usual class: inhibitors; active = well fitted inhibition curve with a large enough effect in the polarisation, with a control signal flat; inconclusive = small, poorly fitted or top-dose-only effect, or effect the other way, or a change in a side signal; inactive = no such curve, though single readings can be large or run the other way; the % refers to the polarisation;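 note: polarization taken with two DNA probes labelled with fluorescein and Texas red; potency is the fitted concentration of half-maximal effect; % of control where 0% means no effect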
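His-tagged ERG Ets domain (1 uM in the protein solution; 300mM KCl, 50mM Tris-HCl, 1mM EDTA, 1mM DTT, pH 7.5) received compound, then a probe mix of 5 nM fluorescein-DNA and 100nM Texas-615-DNA. Fluorescence polarization was read for both dyes.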
PTAP TSG101 blk: qHTS Assay for Iinhibitors of HIV-1 Budding by Blocking the Interaction of PTAP/TSG101. Tumor susceptibility gene 101 protein (Homo sapiens), Q99816. Fluorescence polarization, FITC-PTAP peptide / Tsg101 binding. Potency, µM (doses to about 115 µM), for inactives: at the top dose activity change, negative = inhibition, most hits filed as inhibitors. 340,000 tested, under 10 active; active = well fitted inhibition curve with a large enough effect in the main read-out, with a control signal flat, not every such curve was filed as active; inconclusive = small, poorly fitted or top-dose-only effect, or effect the other way, or a change in a side signal; inactive = no such curve, though single readings can be large or run the other way; note: potency is the fitted concentration of half-maximal effect; % of control where 0% means no effect
Target sequence (Q99816 whole entry, looked up): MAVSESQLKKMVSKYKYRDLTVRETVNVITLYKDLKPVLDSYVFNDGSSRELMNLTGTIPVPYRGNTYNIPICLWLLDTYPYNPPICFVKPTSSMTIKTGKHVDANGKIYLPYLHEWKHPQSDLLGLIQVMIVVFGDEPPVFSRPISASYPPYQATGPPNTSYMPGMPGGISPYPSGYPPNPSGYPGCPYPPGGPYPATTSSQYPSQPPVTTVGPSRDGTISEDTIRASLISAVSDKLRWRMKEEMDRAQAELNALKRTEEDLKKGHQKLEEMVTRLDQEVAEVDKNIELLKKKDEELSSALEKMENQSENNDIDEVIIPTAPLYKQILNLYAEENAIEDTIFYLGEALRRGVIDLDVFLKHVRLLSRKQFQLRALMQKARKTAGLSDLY
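Compounds were pin-transferred onto Tsg101 binding domain (10 uM final) in HEPES pH 7.5 buffer, then FITC-PTAP peptide was added at 50 nM final. After 20 min at RT, polarization reported peptide displacement across a qHTS concentration series.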
IDH1 R132H inh: qHTS for Inhibitors of mutant isocitrate dehydrogenase 1 (IDH1): qHTS; 0.093% of 390,000 active; Potency, µM (titrated, usually from 76.6 µM), without a hit: at the highest dose activity change, negative = inhibition, usual class: inhibitors; AID 602179, 2012; Isocitrate dehydrogenase [NADP] cytoplasmic (Homo sapiens), O75874; IDH1-R132H enzyme, NADPH consumption, diaphorase/resazurin fluorescence; note: potency is the fitted concentration of half-maximal effect; % is set by controls: 0 for no effect and ±100 for the full control effect; nearly all actives have a fitted effect of over 65% in size
Target sequence (O75874 whole entry R132H, stated change not applied): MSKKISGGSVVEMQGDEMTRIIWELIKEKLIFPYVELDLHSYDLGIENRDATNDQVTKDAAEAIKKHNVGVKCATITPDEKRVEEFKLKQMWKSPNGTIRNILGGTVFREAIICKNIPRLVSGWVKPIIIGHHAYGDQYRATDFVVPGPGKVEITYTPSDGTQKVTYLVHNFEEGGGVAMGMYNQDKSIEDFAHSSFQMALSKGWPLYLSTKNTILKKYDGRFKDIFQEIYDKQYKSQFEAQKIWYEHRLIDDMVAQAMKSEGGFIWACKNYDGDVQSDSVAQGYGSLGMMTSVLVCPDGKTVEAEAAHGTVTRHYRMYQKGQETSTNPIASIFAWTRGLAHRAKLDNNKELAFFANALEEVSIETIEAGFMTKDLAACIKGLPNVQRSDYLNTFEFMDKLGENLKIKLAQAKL
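IDH1-R132H (0.5 ug/mL dispensed) in pH 7.5 Tris buffer was preincubated 30 min with compound, then given a substrate mix of 0.016 mM NADPH and 2 mM alpha-KG for 80 min at room temperature; remaining NADPH was read by diaphorase/resazurin fluorescence.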
Anesthetic bind: qHTS Assay for Identification of Novel General Anesthetics; Potency, µM (series often up to 77.5 µM), for the others: top-dose activity change, negative = displacement, most hits filed as inhibitors; 0.074% of 350,000 active; Ferritin light chain (Equus caballus), P02791; AID 485281, 2010; apoferritin/1-aminoanthracene competitive binding, fluorescence; note: potency is the fitted concentration of half-maximal effect; % is set by controls: 0 for no effect and ±100 for the full control effect; nearly all actives have a fitted effect of over 20% in size
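Horse-spleen apoferritin (10 uM) was mixed with 50% saturated 1-aminoanthracene in PBS, exposed to compounds for 10 min at room temperature, and read for fluorescence (ex 380 nm, em 535 nm). Competitive displacement was fitted with a four-parameter Hill equation.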
Resorufin autofl: qHTS for Inhibitors of mutant isocitrate dehydrogenase 1 (IDH1): Cherrypicks Autofluorescence Interference. shares compounds with IDH1 R132H inh. Resorufin detection reagent fluorescence interference, cell-free. inhibition of signal, % at 51.2 µM. 750 tested, under 10 active;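 note: 0% = wells with normal resorufin and full inhibition = wells lacking resorufin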
WT IDH1 inh: qHTS for Inhibitors of mutant isocitrate dehydrogenase 1 (IDH1): Cherrypicks in WT IDH1; shares compounds with IDH1 R132H inh; WT IDH1 enzyme, NADPH diaphorase/resazurin fluorescence; Potency, µM (series often up to 115 µM), for inactives: top-dose activity change, negative = inhibition, actives largely listed as inhibitors; 9% of 750 active; AID 623995, 2012;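 note: potency is the fitted concentration of half-maximal effect; 0% = full WT IDH1 enzyme control and full inhibition = no enzyme wells; nearly all actives have a fitted effect of over 55% in size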
mIDH1 confirm: qHTS for Inhibitors of mutant isocitrate dehydrogenase 1 (IDH1): Confirmation of Cherrypicks. IDH1 R132H enzyme, NADPH diaphorase/resazurin fluorescence. shares compounds with IDH1 R132H inh. Potency, µM (doses to about 76.6 µM), inactives show at the highest dose activity change, negative = inhibition, hits mostly inhibitors. 83% of 750 active; note: potency is the fitted concentration of half-maximal effect; nearly all actives have a fitted effect of over 50% in size
* marks the source's active call; other numbers are inactive results; ? = inconclusive; nt = no result shown. Hits are enriched below; roughly 0.18% of the tested compounds scored in any of these assays. Unless noted, calls come from the whole dose curve; as a rule, active = well fitted curve in the direction sought with a large enough effect; inconclusive = small, poorly fitted or top-dose-only effect, or another doubt; inactive = no such curve, though single readings can be large; an effect the other way counts as inactive or inconclusive.

SMILES	ERG Ets-DNA blk	PTAP TSG101 blk	IDH1 R132H inh	Anesthetic bind	Resorufin autofl	WT IDH1 inh	mIDH1 confirm
COc1ccc2c(C(=O)c3ccc(C)cc3)n(Cc3ccc(C(N)=O)cc3)[n+]([O-])c2c1	-4.0%	nt	?	nt	3.7	-18.9%	15.8µM*
COc1cccc(CNCCNC(=O)c2nonc2N)c1	-11.9%	0.7%	7.3%	8.3%	nt	nt	nt
CC(=O)C1=C(c2ccc(Cl)c(Cl)c2)N(C(C)=O)n2c(C)nnc2S1	-7.7%	nt	44.7µM*	-14.0%	-0.1	314.2%	39.8µM*
CN(c1ccccc1)c1ccc(/C=C/[N+](=O)[O-])cc1	3.9%	-4.3%	29.3µM*	-7.7%	2.2	70.8µM*	22.4µM*
CC(=O)Nc1ccc(C=NNc2ccc(S(=O)(=O)Nc3ccccc3C(=O)O)cc2[N+](=O)[O-])cc1	101.0%	-5.2%	-3.9%	nt	nt	nt	nt
CC(=O)C1=C(c2ccc(Cl)c(Cl)c2)N(C(C)=O)n2cnnc2S1	3.6%	nt	44.7µM*	-2.7%	-9.4	432.3%	20µM*
COC(=O)CCSc1nc(N2CCOCC2)c2c(c1C#N)CC(C)(C)OC2	1.8%	-2.1%	7.4%	-5.5%	nt	nt	nt
COc1cc(-c2cc(C(=O)Nc3ccc(S(N)(=O)=O)cc3)c3ccccc3n2)cc(OC)c1OC	1.6%	-6.3%	?	-19.0%	-0.8	1.0%	?
CCCN1C(=O)C(NC(C)=O)c2ccccc21 (centres undefined)	0.5%	-5.7%	-0.3%	-4.3%	nt	nt	nt
CC(=O)Oc1ccc(C(=O)Nc2cccc(C(=O)c3ccc(C)c(C)c3)c2)cc1	8.8%	1.4%	?	-13.3%	1.4	2.1%	10µM*
C[C@H](CO)N1C[C@H](C)[C@@H](CN(C)C(=O)Nc2ccc(C(F)(F)F)cc2)Oc2c(NS(=O)(=O)c3ccccc3)cccc2C1=O	-3.5%	-3.6%	19.8%	nt	nt	nt	nt
COc1ccc(N2C(=O)CCSC23C(=O)N(Cc2ccc(F)cc2)c2ccccc23)cc1 (centres undefined)	-6.5%	nt	31.6µM*	-8.0%	-2.0	-19.0%	35.5µM*
N#CC1=C(N)NC(SCC(=O)Nc2ccc(Br)cc2)=C(C#N)C12CCCCC2	4.3%	-12.2%	?	?	1.4	6.9%	22.4µM*
COc1ccc(CN(Cc2nc3ccccc3c(=O)[nH]2)C(=O)NC2CCCCC2)cc1	0.8%	-5.6%	?	-22.0%	4.2	-5.0%	28.2µM*
COC(=O)c1ccc(C2c3c(-c4ccccc4O)n[nH]c3C(=O)N2Cc2ccncc2)cc1 (centres undefined)	-10.5%	nt	-14.4%	4.4%	nt	nt	nt
COc1cccc(N2C(=O)CSC23C(=O)N(Cc2ccccc2)c2ccccc23)c1 (centres undefined)	-2.0%	nt	-12.5%	?	nt	nt	nt
O=C(/C=C/c1ccc(Cl)cc1)c1ccc([N+](=O)[O-])o1	10.3%	-5.3%	11.2µM*	nt	0.2	?	8.91µM*
COc1ccc(N(C(=O)c2snc(C(N)=O)c2N)C(C(=O)NC2CCCCC2)c2ccc(C)o2)cc1 (centres undefined)	-1.2%	-3.6%	?	-9.2%	2.1	2.0%	?
CCOC(=O)c1ccc(N2C(=O)c3n[nH]c(-c4cccs4)c3C2c2cccc(O)c2)cc1 (centres undefined)	1.9%	nt	?	?	4.1	0.3%	15.8µM*
CN(C1=C(N2CCCCC2)C(=O)c2ccccc2C1=O)c1ccccc1	nt	-9.5%	?	?	-2.6	2.0%	?
Cc1ccccc1NC(=O)c1cccc(N2C(=O)C3CCC(C)CC3C2=O)c1 (centres undefined)	-7.9%	-3.6%	-6.8%	-12.2%	nt	nt	nt
O=C1OCc2cc(NS(=O)(=O)c3cccs3)ccc21	nt	-5.3%	2.3%	-3.4%	nt	nt	nt
CCCN1CCC(=O)N([C@H](COc2ccccc2)c2ccccc2)CC1	-20.1%	4.4%	-12.9%	-8.3%	nt	nt	nt
COc1cc(C2c3c(-c4ccccc4O)n[nH]c3C(=O)N2Cc2ccncc2)ccc1O (centres undefined)	1.5%	nt	14.9%	0.7%	nt	nt	nt
O=C(O)c1cccc(S(=O)(=O)N2CCN(C(c3ccccc3)c3ccccc3)CC2)c1	0.7%	-13.9%	?	-11.0%	7.4	5.2%	31.6µM*
SMILES	ERG Ets-DNA blk	PTAP TSG101 blk	IDH1 R132H inh	Anesthetic bind	Resorufin autofl	WT IDH1 inh	mIDH1 confirm
CN1CCN(NC(=O)c2cc(-c3ccc(Cl)s3)nc3ccccc23)CC1	17.4%	-5.0%	?	12.5%	-2.1	7.0%	-1.6%
O=S(=O)(NCC(Nc1ccc(Cl)cc1)c1ccccc1)c1ccccc1 (centres undefined)	6.0%	2.3%	?	65.6%	2.1	-6.0%	22.4µM*
N#Cc1c2c(c(Nc3ccc(F)cc3)n3c1nc1ccccc13)CCCC2	nt	?	?	nt	2.7	-1.2%	22.4µM*
O=C1c2[nH]nc(-c3ccccc3O)c2C(c2cccc(Cl)c2)N1Cc1cccnc1 (centres undefined)	-2.4%	nt	?	?	1.9	2.4%	28.2µM*
Cc1ccc(-n2c(O)c(C=Nc3ccccc3-c3n[nH]c(=S)[nH]c3=O)c3ccccc3c2=O)c(C)c1	-17.0%	-3.4%	?	-17.8%	-4.6	79.4µM*	35.5µM*
CC(N=c1ccccn1C(=O)Nc1ccc(Cl)cc1)c1ccco1 (centres undefined)	nt	4.2%	8.4%	?	nt	nt	nt
O=C(NC(Nc1nc2ccc([N+](=O)[O-])cc2s1)(C(F)(F)F)C(F)(F)F)c1ccccc1Cl	22.7%	-3.0%	?	-14.0%	9.1	-4.9%	22.4µM*
O=c1[nH][nH]c(C(F)(F)F)c1C=Nc1ccccc1	1.0%	-0.2%	-3.8%	-18.0%	nt	nt	nt
Cc1ccc(-n2c(=S)sc3c(=O)n(-c4ccc(F)cc4)c(SCC(=O)O)nc32)cc1C	2.8%	-4.3%	?	0.2%	-22.1	0.1%	12.6µM*
O=C(Nc1nnc(SCc2ccc(F)cc2)s1)c1ccc2ncsc2c1	-5.7%	2.6%	52.1µM*	-20.5%	-1.8	-16.1%	50.1µM*
O=C1C(Nc2ccccc2)=C(N2CCCCC2)C(=O)c2ccccc21	4.5%	3.1%	0.0%	?	nt	nt	nt
COc1ccc(-c2cc(C(=O)N3CCCC3)no2)cc1	-5.5%	0.6%	0.0%	1.2%	nt	nt	nt
